# Inconclusive results are not listed. Unmarked numbers belong to inactive results. Active and inactive are the calls of the source. The call rests on the fitted dose curve; in most records, active means well fitted inhibition curve with a large enough effect; inconclusive means small, poorly fitted or top-dose-only effect; inactive means flat fitted curve, though single readings scatter.
# Biological target: Ubiquitin carboxyl-terminal hydrolase 1 (Homo sapiens) (UniProt O94782)
# Assay: Inhibitors of USP1/UAF1: Pilot qHTS (AID 504865); further: nearly all actives have a fitted effect of over 35% in size;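 on activity change, negative = inhibition: rhodamine fluorescence freed from ubiquitin-rhodamine substrate followed over time; top concentration of the series differs between compounds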
# Settings: purified USP1/UAF1, Ub-rhodamine cleavage fluorescence; series mostly up to 114 µM; activity change, negative = inhibition: at the top concentration
# Method in brief: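 USP1/UAF1 complex (1nM) preincubated with compound 15 min at room temperature, then Ub-Rho substrate (150nM final) added. Fluorescence read kinetically at 480/540 nm, 6 reads every 60 seconds. Buffer: 50mM HEPES pH 7.8, 0.5mM EDTA, 0.1 mg/ml BSA, 1mM TCEP, 0.01% Tween-20.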
# On the % scale 0 is the no-effect control and ±100 the full control effect; potency means the concentration at half of the fitted maximal effect.
# Sequence of Ubiquitin carboxyl-terminal hydrolase 1 (Homo sapiens) (O94782 whole entry, looked up): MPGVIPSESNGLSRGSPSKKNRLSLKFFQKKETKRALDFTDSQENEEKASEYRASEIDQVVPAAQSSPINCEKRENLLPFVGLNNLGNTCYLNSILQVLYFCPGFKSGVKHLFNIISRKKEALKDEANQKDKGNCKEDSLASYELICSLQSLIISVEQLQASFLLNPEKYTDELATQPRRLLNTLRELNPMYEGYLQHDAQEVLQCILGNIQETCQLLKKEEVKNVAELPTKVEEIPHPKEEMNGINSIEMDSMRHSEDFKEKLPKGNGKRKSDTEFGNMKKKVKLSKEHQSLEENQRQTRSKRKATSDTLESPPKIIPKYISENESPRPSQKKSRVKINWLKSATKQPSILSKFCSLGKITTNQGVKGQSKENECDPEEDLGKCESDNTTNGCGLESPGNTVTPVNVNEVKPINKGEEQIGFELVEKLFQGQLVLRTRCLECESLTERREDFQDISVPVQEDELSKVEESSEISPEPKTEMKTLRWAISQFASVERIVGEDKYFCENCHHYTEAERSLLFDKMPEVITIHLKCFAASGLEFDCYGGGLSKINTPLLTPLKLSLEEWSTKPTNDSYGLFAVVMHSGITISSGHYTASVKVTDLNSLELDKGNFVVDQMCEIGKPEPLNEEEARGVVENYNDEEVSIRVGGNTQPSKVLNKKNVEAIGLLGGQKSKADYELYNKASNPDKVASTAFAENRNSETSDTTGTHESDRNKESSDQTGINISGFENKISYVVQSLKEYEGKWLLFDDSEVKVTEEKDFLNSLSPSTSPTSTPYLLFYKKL
Compound,"activity change, negative = inhibition",Potency
COc1ccc2c3c1O[C@H]1C[C@@H](O)C=C[C@@]31CCN(C)C2,2.31%,
C[C@@H]1CCC2[C@@H](C)[C@@H](O)O[C@@H]3O[C@@]4(C)CC[C@@H]1[C@@]23OO4 (some centres not stated),-6.95%,
COCC(=O)Nc1cc(Sc2ccccc2)ccc1N=C(NC(=O)OC)NC(=O)OC,-4.25%,
O=C(O)c1cc(O)c2c(c1)[O][Bi][O]2,-3.77%,
CC(=O)Oc1c(C)cc(OCC(O)CNC(C)C)c(C)c1C (configuration not stated),-6.22%,
O=C(COc1ccc(Cl)cc1)OCCNC12CC3CC(CC(C3)C1)C2,-8.25%,
CC[N+](C)(C)Cc1ccccc1Br,2.14% [at 54.9 µM],
COC(C(=O)C(O)C(C)O)C1Cc2cc3cc(OC4CC(OC5CC(O)C(O)C(C)O5)C(O)C(C)O4)c(C)c(O)c3c(O)c2C(=O)C1OC1CC(OC2CC(OC3CC(C)(O)C(O)C(C)O3)C(O)C(C)O2)C(O)C(C)O1 (configuration not stated),7.48%,
C=C1C(=CC=C2CCC[C@@]3(C)[C@@H]2CC[C@H]3[C@H](C)CCCC(C)C)C[C@@H](O)C[C@@H]1O,,22.4 µM (active)
Cc1cc(/C=C/c2ccc3cc(N(C)C)ccc3[n+]2C)c(C)n1-c1ccccc1,,44.7 µM (active)
NC1C2CN(c3nc4c(cc3F)c(=O)c(C(=O)O)cn4-c3ccc(F)cc3F)CC12 (configuration not stated),-5.22%,
CC1=C(/C=C/C(C)=C/C=C/C(C)=C/C=C/C=C(C)/C=C/C=C(C)/C=C/C2=C(C)CCCC2(C)C)C(C)(C)CCC1,-1.64%,
CC(C)(C)C(=O)OCOC(=O)[C@@H]1N2C(=O)[C@@H](N=CN3CCCCCC3)[C@H]2SC1(C)C,5.74% [at 54.9 µM],
C=CCSSSCC=C,-3.54%,
CC(=O)Oc1cc(C)c(OC(C)=O)c2ccccc12,-9.04%,
Clc1cc(Cl)c(OCC#CI)cc1Cl,-5.4%,
CCN(CC)Cc1cc(Nc2ccnc3cc(Cl)ccc23)ccc1O,-12% [at 54.9 µM],
CN1Cc2c(N)cccc2C(c2ccccc2)C1 (configuration not stated),,inactive
CC(C(=O)O)c1ccc(N2Cc3ccccc3C2=O)cc1 (configuration not stated),-11.2%,

Compound,"activity change, negative = inhibition",Potency
CCCCCCOc1ccc(C(=N)N(CCCC)CCCC)c2ccccc12,,39.8 µM (active)
C[C@]12CCC(=O)C=C1CC[C@@H]1[C@@H]2[C@@H](O)C[C@@]2(C)[C@H]1CC[C@]2(O)C(=O)COP(=O)(O)O,-4.28%,
CCCCCCCCCCCC[n+]1ccc2ccccc2c1,,89.1 µM (active)
CCCCCCCCCCCCCC[n+]1ccc(C)cc1,,56.2 µM (active)
Cc1ccccc1OCC(O)CNCCOc1ccc(C(N)=O)cc1 (configuration not stated),-11.6%,
O=S(=O)(O)c1cc(O)c2c(N=Nc3ccc(Nc4ccccc4)c4c(S(=O)(=O)O)cccc34)cc(S(=O)(=O)O)cc2c1,,11.2 µM (active)
CCCCCCCCCCCCCCCC(=O)OCC(COC(=O)CCCCCCCCCCCCCCC)OC(=O)CCCCCCCCCCCCCCC,-8.34%,
CCCCC(C)(O)C/C=C/[C@H]1[C@H](O)CC(=O)[C@@H]1CCCCCCC(=O)OC (some centres not stated),3.34%,
Nc1c(N=Nc2ccc(-c3ccc(N=Nc4cc(S(=O)(=O)O)c5ccccc5c4N)cc3)cc2)cc(S(=O)(=O)O)c2ccccc12,,15.8 µM (active)
CCC(=O)NCCC1CCc2ccc3c(c21)CCO3 (configuration not stated),-3.43%,
NC(=O)c1ncn(C2OC(CO)C(O)C2O)n1 (configuration not stated),2.23%,
CC1(C)S[C@@H]2[C@H](NC(=O)Cc3ccccc3)C(=O)N2[C@H]1C(=O)O,2.16% [at 54.9 µM],
CCCC(=O)Nc1ncnc2c1ncn2C1OC2COP(=O)(O)OC2C1OC(=O)CCC (configuration not stated),-0.134%,
O=S(=O)(O)c1ccc2c(N=Nc3ccc(S(=O)(=O)O)c4ccccc34)c(O)c(S(=O)(=O)O)cc2c1,,17.8 µM (active)
CC1(C)S[C@@H]2[C@H](NC(=O)[C@@H](NC(=O)N3CCNC3=O)c3ccccc3)C(=O)N2[C@H]1C(=O)O,4.8% [at 54.9 µM],
CC(NNC(=O)c1ccccc1)c1ccccc1 (configuration not stated),-9.41%,
Nc1ncnc2c1ncn2[C@@H]1O[C@H](COP(=O)(O)OP(=O)(O)OP(=O)(O)O)[C@@H](O)[C@H]1O,3.11%,
COC(=O)CCC(=O)CN,-2.44%,

# Source: PubChem BioAssay (NCATS)
